Assay results from PubChem BioAssay AID1159580 (chemical genetic matrix, 2015).
Several values for one entry are separate records, joined by “and”; a condition that tells them apart may be missing. Equal entries are not always repeated. The whole screen tested about 5,500 compounds, of which about 2,000 (36%) were called active. Another 18% or so got no clear call; they are omitted. Cut-off read from the data, not from the text of the source: active = normalized growth mostly below about 0.91 (no sharp cut-off); inconclusive = no clear call, values can overlap the other calls; inactive = mostly above about 0.92. Some of the results follow.

Experiment: chemical genetic growth profiling, strain panel (AID 1159580);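 note: tested at 20 µM; growth read once vehicle control cultures reached saturation at 30 °C; 1 = growth at the plate median or of vehicle wells; lower values mean less growth of the strain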
Conditions: S. cerevisiae deletion strains, growth OD

Measured: normalized growth

CN(C)CC/C=C1\c2ccccc2Sc2ccc(Cl)cc21
0.637 (active) and 0.914 (inactive): locus YJL095W, strain BCK1, stronger effect = lower value
active: locus YAL013W, strain DEP1, stronger effect = lower value 0.907 | locus YAL021C, strain ccr4, stronger effect = lower value 0.696 | locus YAL026C, strain drs2, stronger effect = lower value 0.0729 | locus YBL061C, strain skt5, stronger effect = lower value 0.863 | locus YBR009C, strain hhf1, stronger effect = lower value 0.859 | locus YBR021W, strain FUR4, stronger effect = lower value 0.605 | locus YBR023C, strain chs3, stronger effect = lower value 0.831 | locus YBR231C, strain swc5, stronger effect = lower value 0.676 | locus YBR279W, strain paf1, stronger effect = lower value 0.904 | locus YCL011C, strain gbp2, stronger effect = lower value 0.897 | locus YCL016C, strain dcc1, stronger effect = lower value 0.894 | locus YDL074C, strain BRE1, stronger effect = lower value 0.775 | locus YDL134C, strain PPH21, stronger effect = lower value 0.882 | locus YDR069C, strain doa4, stronger effect = lower value 0.684 | locus YDR137W, strain rgp1, stronger effect = lower value 1.33 [resistant] | locus YDR195W, strain ref2 1.49 [resistant] | locus YDR388W, stronger effect = lower value 0.819 | locus YER015W, strain faa2, stronger effect = lower value 0.668 | locus YFR010W, strain ubp6, stronger effect = lower value 0.706 | locus YGL173C, strain kem1, stronger effect = lower value 0.844 | locus YGL253W, strain hxk2, stronger effect = lower value 0.845 | locus YGR135W, strain pre9, stronger effect = lower value 0.827 | locus YGR229C, strain SMI1, stronger effect = lower value 0.635 | locus YGR252W, strain gcn5, stronger effect = lower value 0.542 | locus YHR013C, strain ard1, stronger effect = lower value 0.637 | locus YHR027C, strain rpn1, stronger effect = lower value 0.679 | locus YHR142W, strain chs7, stronger effect = lower value 0.76 | locus YIL066C, strain RNR3, stronger effect = lower value 0.854 | locus YJL095W, strain BCK1 (second series), stronger effect = lower value 0.628 | locus YJL164C, strain tpk1, stronger effect = lower value 0.878 | locus YJL166W, strain qcr8, stronger effect = lower value 0.877
0.882 (active) and 0.899 (inactive): locus YHR030C, strain SLT2, stronger effect = lower value
inactive: locus YAL030W, strain snc1, stronger effect = lower value 0.985 | locus YBR171W, strain sec66, stronger effect = lower value 0.984 | locus YBR229C, strain ROT2, stronger effect = lower value 1.01 | locus YCL029C, strain bik1, stronger effect = lower value 1.03 | locus YCL061C, strain MRC1, stronger effect = lower value 0.987 | locus YCL069W, strain vba3, stronger effect = lower value 0.962 | locus YCR088W, strain abp1, stronger effect = lower value 0.971 | locus YDL005C, strain med2, stronger effect = lower value 1.01 | locus YDL035C, strain GPR1, stronger effect = lower value 0.901 | locus YDL040C, strain nat1, stronger effect = lower value 1 | locus YDL101C, strain DUN1, stronger effect = lower value 0.99 | locus YDL185W, strain tfp1, stronger effect = lower value 1.02 | locus YDL192W, strain arf1, stronger effect = lower value 1 | locus YDR001C, strain nth1, stronger effect = lower value 0.996 | locus YDR101C, strain arx1, stronger effect = lower value 0.977 | locus YDR150W, strain NUM1, stronger effect = lower value 1.02 | locus YDR159W, strain sac3, stronger effect = lower value 0.996 | locus YDR162C, strain NBP2, stronger effect = lower value 0.895 | locus YDR297W, strain sur2, stronger effect = lower value 0.975 | locus YDR318W, strain mcm21, stronger effect = lower value 0.982 | locus YDR334W, strain swr1, stronger effect = lower value 0.974 | locus YDR335W, strain msn5, stronger effect = lower value 0.96 | locus YDR392W, strain spt3, stronger effect = lower value 0.995 | locus YDR502C, strain sam2, stronger effect = lower value 0.951 | locus YEL003W, strain gim4, stronger effect = lower value 0.966 | locus YEL037C, strain rad23, stronger effect = lower value 0.983 | locus YEL061C, strain CIN8 (second series), stronger effect = lower value 0.981 | locus YEL061C, strain CIN8, stronger effect = lower value 1 | locus YER016W, strain bim1, stronger effect = lower value 0.953 | locus YER110C, stronger effect = lower value 1.02 | locus YER111C, strain swi4, stronger effect = lower value 0.99 | locus YER155C, strain BEM2 (second series), stronger effect = lower value 1.03 | locus YER155C, strain BEM2, stronger effect = lower value 1.03 | locus YER167W, strain BCK2, stronger effect = lower value 1 | locus YGL078C, strain dbp3, stronger effect = lower value 1.01 | locus YGL086W, strain mad1, stronger effect = lower value 0.942 | locus YGL167C, strain pmr1, stronger effect = lower value 0.997 | locus YGL227W, strain vid30, stronger effect = lower value 0.979 | locus YGL240W, strain doc1, stronger effect = lower value 0.95 | locus YGL248W, strain PDE1, stronger effect = lower value 0.894 | locus YHR079C, strain IRE1 (second series), stronger effect = lower value 1 | locus YHR079C, strain IRE1, stronger effect = lower value 0.93 | locus YHR094C, strain hxt1, stronger effect = lower value 1.02 | locus YHR129C, strain ARP1, stronger effect = lower value 0.994 | locus YHR200W, strain rpn10, stronger effect = lower value 1.02 | locus YIL073C, strain SPO22, stronger effect = lower value 0.961 | locus YIL125W, strain kgd1, stronger effect = lower value 1.01 | locus YIR030C, strain dcg1, stronger effect = lower value 1.01 | locus YJL092W, strain hpr5, stronger effect = lower value 0.972 | locus YJL115W, strain asf1, stronger effect = lower value 0.987 | locus YJL129C, strain trk1, stronger effect = lower value 0.91 | locus YJL134W, strain LCB3, stronger effect = lower value 1.01 | locus YJL154C, strain vps35, stronger effect = lower value 0.99 | locus YJL168C, strain set2, stronger effect = lower value 1.02 | locus YJL187C, strain SWE1 (second series), stronger effect = lower value 0.872
